The source of these data is PubChem BioAssay AID1508600 (Functional Genomics Laboratory (NCATS/FGL), 2020).

Out of some 53,000 sequences screened, about 3,700 (7%) were called active.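 Rule for the calls: active = gene knockdowns whose robust z-score for IL-1 alpha signal is at least 2 or at most -2, so actives lie on both sides; inactive = the rest.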 This excerpt belongs to a sample that is enriched for actives.

The experiment in a line: Components of the Cytosolic LPS Sensing Pathway: Gene Identification via Genome-wide siRNA Screen.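 Note: robust z of the log signal after scaling to non-targeting control siRNA wells of the plate.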 As to conditions: RAW264.7 macrophages, IL-1a HTRF, actives lie on both sides, screened at 100 nM (by protocol), cells primed 5 h with Pam3CSK4 first. The method, boiled down: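 Cells (RAW264.7, 1×10^4 per well) were transfected with siRNA at 100 nM and cultured 48h at 37 degrees C. Pam3CSK4 was added for 5 hours; LipidA transfection followed for 24 hour. IL-1a was then measured by HTRF.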
In general terms: TR-FRET usually uses a lanthanide donor and a delayed reading to cut background.
Regarding CGAAGGCUUCCCUUUUAUCTT against Tmem150b, the z-score is 2.67 (active). Under GGAUAAGAGGGUGAAGUCATT against Cdyl2 stands -1.06 (inactive); under GGAUAUAUUGAAAUGCCCATT against Zbtb14, 0.394 (inactive). Under GGAGGAAGAAGAGAUACCUTT against Foxh1 stands -0.96 (inactive). With GUCACUAUUAAGACACUUATT against Nudcd3, the z-score is 0.157 (inactive).

For the sequence GGAUGACCAUGAAAGCUGUTT against Vps13b, the z-score is 1.87 (inactive). The same measure for GGCACUCAAUGUCUUCUAUTT against Nbeal1: 0.516 (inactive). As to GGAAGCAAACUUAAAGUGUTT against Ewsr1, the z-score was 2.17 (active).

For “GGUAAGAGGAUGGACACAATT against Chst1”, the z-score is 1.08 (inactive). Under GUGUAUGCGCUGAUCCUAUTT against 1700020N01Rik stands 0.181 (inactive).

On to GGAGGAAAUGAUGAUUUUCTT against Kbtbd2, for which the z-score is 0.283 (inactive). In the case of GCUUGUGAGUGGAACUUUCTT against Mcm6, the z-score was 0.62 (inactive). Under GCUUCUUCUGUGAACUUCCTT against Olfr854 stands -0.939 (inactive). Under GCUGCCUAUGGCUUCUUCCTT against Tmem160 stands -1.37 (inactive). Consider GGAUAUUCUUCUUAAGCAGTT against Agbl5, for which the z-score is -0.168 (inactive). The same measure for GCGUGCUGUGUAAGAGUGUTT against Gja4: -2.5 (active). The same measure for GGCAGACCCAUAAUUAAUCTT against Arsk: -0.567 (inactive); for GCGUAAAUCUCCACACUACTT against Vmn1r54: -1.57 (inactive). Under CCUGUGGGACUCAAUGUUGTT against 2310039H08Rik stands -0.722 (inactive); under GGAAUCUUCCAGAACUAAATT against Rufy1, 0.912 (inactive). Take “GGCAAACUGUCUCUUCAGATT against Pim1”: the z-score is -0.131 (inactive). Under GGGUGUGUUUUUAUGUGUUTT against Lcp2 stands 2.57 (active); under CGCUGCUAAGAAUCAUCUATT against Ednrb, 0.287 (inactive); under GCCUUACUUCGGAGUGCUATT against Olfr606, -4.78 (active). Under GGAGGAACUGGAUUCUUACTT against Eps8l3 stands -0.348 (inactive); under GGUACAAGAUAUUGUGAAATT against Fgd3, 0.0612 (inactive); under CCUUUGGUAAUCUCCAAAATT against Amph, 0.862 (inactive). For GGGUACAAAGGCUGUAGUUTT against Sec61a1, the z-score is -2.42 (active). The same measure for GGCAAUGAGACAAUUGUCATT against Cpe: -0.638 (inactive); for GCGAAGAGUCAAAUCCAUCTT against Dock8: -1.93 (inactive). The same measure for GGACAUGGUACCACAGGAGTT against Tenm4: 0.643 (inactive); for GUGGAAAUGUACUUCUCUGTT against Olfr257: 0.435 (inactive).

As for GGUGGAUUUUGAAACUAUUTT against Pcdhb17, the z-score is 1.11 (inactive).

As to CCACCAGAAUCCUAACACATT against Nucb2, the z-score was 2.55 (active). Under GCAUUUCAAUCGCACGUUUTT against Gal3st2 stands -0.893 (inactive); under GGAAAAGCAAGAGGAAAGATT against Ifnb1, 2.39 (active). The same measure for CCUGCAAAUGAUACCACCGTT against Olfr734: -0.402 (inactive); for GGUGUGUAAUGUGCGUGAGTT against Ephb3: 1.11 (inactive); for GCAACUUGGGAACUCUUUGTT against Pnpla7: -1.77 (inactive). The same measure for CGUACCAGAUGAGCUAAGUTT against Zfp513: 2.56 (active). As for CGCUCUCUCUACAAAGGAUTT against A230052G05Rik, the z-score was 0.984 (inactive). Under GGCCUACAUCAUUCACUCCTT against Olfr64 stands -0.384 (inactive); under GCAACUAUCCACUCUCUGCTT against Emg1, 0.977 (inactive). Under GCGAUACCAGGGACUACAUTT against Zfp692 stands 1.75 (inactive); under GGGUGGAGAACCAAGUUUUTT against Tmed6, 3.21 (active).

For the sequence GGGAAGCAACAUGAUUAAATT against Kat7, the z-score is 0.669 (inactive). On to GCUGUGUUAGAAAGCAGGCTT against 4931406H21Rik, for which the z-score is 0.927 (inactive). The same measure for GGAACUGGAGAUGCACAGCTT against Mtcl1: 1.2 (inactive); for GCAACGCAGUACUCUACCCTT against Tns2: 0.557 (inactive); for GGAGGAGUUUCGCUACGGATT against Sars2: -0.00587 (inactive). On to GGUCAGAAAAGUAUGUUGGTT against Naip5, for which the z-score is 0.208 (inactive). Under GGUAAACGAUGUACAGUUGTT against Notch2 stands 2.6 (active).

As for CCAUAGUUGAUGGAAGAUATT against Shld2, the z-score is -0.847 (inactive).

Consider CCAUUCGAUACCUCGUGCATT against Dhps, for which the z-score was -0.249 (inactive).

As to “GGUGUAUACUGUGAAAUCATT against Notch1”, the z-score was -0.319 (inactive). The same measure for CCGCUUUUCAUAACACGAATT against Obp2a: 0.037 (inactive); for CGACUACAAUGGGCUCAAGTT against Kifc3: -2.1 (active); for AAAGGACUGCCUAAGACAATT against Vmn1r203: -0.921 (inactive).

As to GCAGCUCUGCGGAAGCUUUTT against Olfr1350, the z-score was -0.505 (inactive). As for GGCAUCUGUUACCCAGAAUTT against Zfp384, the z-score is -1.92 (inactive). Under GGUGUUUGGGUACCAGUCUTT against Cyp8b1 stands -1.03 (inactive); under GGUGAUGAAAGGGAAUGGCTT against Rnf25, -2.53 (active); under GUUACCUCUGUGUUGUACUTT against Olfr60, -0.148 (inactive). With GCCUCUCCUGUGAAUGACATT against Erlec1, the z-score was -0.699 (inactive). CGCCACUGCUUUGAUUACUTT against Coa5: the z-score was -1.51 (inactive). On to GCUGAAUGCGACAUUUAUATT against Hk2, for which the z-score is 0.668 (inactive). For the sequence GGAUGAGAACAGCAACCAGTT against Bcl7b, the z-score is -2.22 (active).

Consider GCCGAUUCAAUACUGUGACTT against Rnf149, for which the z-score is -0.649 (inactive).

On to GGAAACAGCAUCAUCAUGUTT against Snrpg, for which the z-score was -2.28 (active).
